Assay results: PubChem BioAssay (NCI)
Several values for one entry are separate records, joined by “and”; a condition that tells them apart may be missing. Equal values may be shown once. The panel holds about 79,000 compounds, 15% with a hit somewhere; the sample as a whole holds those more often. A structure can be active in one record and inactive in another. Activity calls are given as the source filed them. No stated cut-off is given here; in the data, active means growth inhibition above about 70%; inactive means the rest.

How the values were obtained:
[1] = NCI Yeast Anticancer Drug Screen. Data for the rad50 strain (AID 155);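 further: 0% = growth of vehicle-only cultures of the same strain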; settings: S. cerevisiae rad50 strain growth inhibition; at 50.0 µM; stronger effect = higher value
Outline: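 A DNA repair-deficient yeast mutant serves as the test organism; compound-induced growth inhibition is calculated against vehicle-treated cells.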

[2] = NCI Yeast Anticancer Drug Screen. Data for the mec2-1 strain (AID 157); settings: S. cerevisiae mec2-1 strain, at 50.0 µM, stronger effect = higher value
Outline: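 Cells of the genetically defined mec2-1 yeast strain are incubated with test compound. Inhibition of growth is calculated against vehicle-treated controls.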

[3] = NCI Yeast Anticancer Drug Screen. Data for the sgs1 mgt1 strain (AID 161);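 further: 0% = growth of cultures given vehicle only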; settings: S. cerevisiae sgs1 mgt1 strain, at 50.0 µM, stronger effect = higher value
Outline: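 Mutant yeast exposed to compound; growth scored against vehicle-only wells.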

[4] = NCI Yeast Anticancer Drug Screen. Data for the cln2 rad14 strain (AID 165);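 further: 0% = growth equal to vehicle treated cultures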; settings: S. cerevisiae cln2 rad14 strain, at 50.0 µM, stronger effect = higher value
Outline: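 The screen exposed genetically defined yeast (cln2 rad14) to test compounds and scored growth inhibition relative to vehicle-treated controls.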

[5] = NCI Yeast Anticancer Drug Screen. Data for the bub3 strain (AID 167); settings: S. cerevisiae bub3 mutant strain, at 50.0 µM, stronger effect = higher value
Outline: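 Inhibition values come from growth of compound-treated mutant yeast normalised to vehicle-treated controls.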

[6] = NCI Yeast Anticancer Drug Screen. Data for the mlh1 rad18 strain (AID 175); settings: S. cerevisiae mlh1 rad18 strain growth inhibition; at 50.0 µM; stronger effect = higher value
Outline: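 Compound-treated yeast growth, normalised to vehicle controls. Strain bears defined DNA repair mutations.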

Row | SMILES | growth inhibition [1] | growth inhibition [2] | growth inhibition [3] | growth inhibition [4] | growth inhibition [5] | growth inhibition [6]
1 | NNc1nc2c(N)ncnc2n1C1OC(CO)C(O)C1O (stereo unspecified) | -7% (inactive) and 14% (inactive) | -5.05% (inactive) and 15.8% (inactive) | 17.4% (inactive) and 4.95% (inactive) | -21.1% (inactive) and 15.2% (inactive) | 14.8% (inactive) and 13.1% (inactive) | -5.95% (inactive) and 10.6% (inactive)
2 | C/C(C=O)=C\c1ccc(N(C)C)cc1 | -36.5% (inactive) and 5% (inactive) | -21.8% (inactive) and 2.5% (inactive) | -20.6% (inactive) and -13.9% (inactive) | -44.8% (inactive) and 13.2% (inactive) | 16.5% (inactive) and 8.5% (inactive) | -4.45% (inactive) and 13.6% (inactive)
3 | CC(C)(C)CC(C)(C)c1ccc(O)c(SSc2cc(C(C)(C)CC(C)(C)C)ccc2O)c1 | 4.95% (inactive) and 11.8% (inactive) | -16.1% (inactive) and 4.4% (inactive) | 7.7% (inactive) and -8.55% (inactive) | 13.2% (inactive) and -17.5% (inactive) | 11.5% (inactive) and 0.5% (inactive) | 6.65% (inactive) and 24.1% (inactive)
4 | CC(Br)C(=O)NC(Cc1ccccc1)C(=O)O (stereo unspecified) | 2.65% (inactive) and -4.15% (inactive) and -18.5% (inactive) | -18.9% (inactive) and 0.65% (inactive) and -20.2% (inactive) | -11.8% (inactive) and 3% (inactive) | 16.8% (inactive) and -25.6% (inactive) | -17.5% (inactive) and 8.15% (inactive) | 25.4% (inactive) and 5.95% (inactive) and -9.85% (inactive)
5 | Cc1ccc(C2=Nc3c(N)nc(N)nc3NC(c3ccccc3)C2)cc1 (stereo unspecified) | 78.3% (active) and 79.8% (active) | 81.8% (active) and 79.5% (active) | 89.2% (active) and 89.4% (active) | 63.5% (inactive) and 62.7% (inactive) | 75.8% (active) and 77.4% (active) | 90% (active) and 88.4% (active)
6 | CN(C)COC(=S)S | -7.65% (inactive) and 4.05% (inactive) | -14.4% (inactive) and 3.65% (inactive) | -3.8% (inactive) and -1.7% (inactive) | -30.9% (inactive) and 3.55% (inactive) | 1.75% (inactive) and -5.5% (inactive) | -3.9% (inactive) and 2.1% (inactive)
7 | Cc1cccc(OC(=O)Cc2ccccc2)c1 | -17.1% (inactive) and -34.1% (inactive) | -14.6% (inactive) and -8.2% (inactive) | -6.1% (inactive) and -8.35% (inactive) | -9.45% (inactive) and -38% (inactive) | 13.6% (inactive) and -12.9% (inactive) | -16.2% (inactive) and -8% (inactive)
8 | CCOC(=O)c1ccc(O)c(O)c1 | -23.9% (inactive) and 15.5% (inactive) | -28.1% (inactive) and 6.75% (inactive) | -6.65% (inactive) and 4.05% (inactive) | -12.2% (inactive) and 8.9% (inactive) | -11.8% (inactive) and 0.7% (inactive) | -8.8% (inactive) and -5.75% (inactive)
9 | O=C(OCC(OC(=O)c1ccccc1)C(OC(=O)c1ccccc1)c1cnn(-c2ccccc2)n1)c1ccccc1 (stereo unspecified) | -24.1% (inactive) and 4.05% (inactive) | 4.1% (inactive) and 15.4% (inactive) | -34.4% (inactive) and -11.9% (inactive) | -35% (inactive) and -15.7% (inactive) | -10.8% (inactive) and -1.55% (inactive) | -4.25% (inactive) and 17.6% (inactive)
10 | Cc1ccc(S(=O)(=O)NN)cc1 | -8.7% (inactive) and 9.3% (inactive) | 2.3% (inactive) and -9.9% (inactive) | -3.6% (inactive) and 5.7% (inactive) | 2.5% (inactive) and 6.7% (inactive) | -30.2% (inactive) and 16.4% (inactive) | -20% (inactive) and 5.9% (inactive)
11 | S=C(S)NCCNC(=S)S.[Cu+2] | 1.15% (inactive) and 27.4% (inactive) | -8.7% (inactive) and -11.9% (inactive) | -0.6% (inactive) and 6.45% (inactive) | -41.2% (inactive) and -56.4% (inactive) | -18.2% (inactive) and -14.6% (inactive) | 5.3% (inactive) and -15.5% (inactive)
12 | Cc1ccc(S(=O)(=O)Oc2cc(N)c3c(n2)CCC3)cc1 | -4.7% (inactive) and 5.5% (inactive) | -13.6% (inactive) and -7.8% (inactive) | 7.8% (inactive) and -23.3% (inactive) | -48.2% (inactive) and 6.55% (inactive) | -16.2% (inactive) and -0.65% (inactive) | -3.45% (inactive) and 0.5% (inactive)
13 | COc1ccc2c(c1OC)C(=O)N1C2=Cc2c(cc3c(c2OC)OCO3)CC1N(C)C (stereo unspecified) | 16.7% (inactive) and 30.1% (inactive) | -26.1% (inactive) and 33.8% (inactive) | 39.9% (inactive) and 57.1% (inactive) | 12.3% (inactive) and 13% (inactive) | -11.8% (inactive) and 17.6% (inactive) | 12.7% (inactive) and 41.2% (inactive)
14 | Cc1cc(N(C)C)nc(N(C)C)n1 | -4.75% (inactive) and -1.7% (inactive) | -4.7% (inactive) and -14.8% (inactive) | -1.5% (inactive) and -5.25% (inactive) | -0.9% (inactive) and -33.3% (inactive) | 10.9% (inactive) and -7.15% (inactive) | 8.25% (inactive) and -10.1% (inactive)
15 | CC1(c2cccs2)NC(=O)NC1=O (stereo unspecified) | 19.6% (inactive) and 3.7% (inactive) | -6.2% (inactive) and 9.05% (inactive) | 6.25% (inactive) and 6.1% (inactive) | -41% (inactive) and 2.3% (inactive) | 0.95% (inactive) and 8.8% (inactive) | 7.1% (inactive) and -3.55% (inactive)
16 | Cc1cc(C#N)c(=S)n(C2OC(CO)C(O)C(O)C2O)c1C (stereo unspecified) | 7.4% (inactive) and 11.9% (inactive) | 9.25% (inactive) and 8.65% (inactive) | 14.2% (inactive) and 15.2% (inactive) | 7.25% (inactive) and -0.4% (inactive) | 7.8% (inactive) and 7.75% (inactive) | 24.6% (inactive) and 22.6% (inactive)
17 | CC1(C)CC(=O)CC(=O)C1 | 25.2% (inactive) and 10.2% (inactive) | 12.8% (inactive) and 3.15% (inactive) | -9.3% (inactive) and 4.6% (inactive) | 18.8% (inactive) and 0.85% (inactive) | 2.55% (inactive) and 6.75% (inactive) | 18.6% (inactive) and 6.8% (inactive)
18 | CC(C)C1CCC(NC(=O)Nc2ccccc2)CC1 (stereo unspecified) | 79.5% (active) and 20.6% (inactive) | 48.5% (inactive) and 20.3% (inactive) | 70.5% (active) and 43.2% (inactive) | 46.2% (inactive) and -3.5% (inactive) | 66.7% (inactive) and 23.6% (inactive) | 81.1% (active) and 44.8% (inactive)
19 | CCCc1ccc(OC2OC(COC(C)=O)C(OC(C)=O)C(OC(C)=O)C2OC(C)=O)cc1 (stereo unspecified) | -7% (inactive) and -12.6% (inactive) | -9.65% (inactive) and 2.4% (inactive) | -13.5% (inactive) and 9.65% (inactive) | -5.25% (inactive) and 3.95% (inactive) | -37% (inactive) and 5.1% (inactive) | -8.05% (inactive) and 4.1% (inactive)
20 | N#CC(Cc1ccccc1)c1ccccc1 (stereo unspecified) | -65.7% (inactive) and 17.2% (inactive) | -12.5% (inactive) and 11.1% (inactive) | -18.1% (inactive) and 29.8% (inactive) | -24.8% (inactive) and 1.75% (inactive) | 0.45% (inactive) and -5% (inactive) | 3.45% (inactive) and 6.45% (inactive)
21 | CC(=O)OCCN(CCOC(C)=O)C(C)=O | 22.6% (inactive) and -2.1% (inactive) | 5.7% (inactive) and 8.4% (inactive) | 19.1% (inactive) and 0.4% (inactive) | 7.3% (inactive) and -18.9% (inactive) | -1.45% (inactive) and -10.7% (inactive) | 17.9% (inactive) and -3.75% (inactive)
